# Sampled rows, rich in hits. Any-hit rate of the full collection: about 10%.
# GPT2 inh: Primary qHTS assay for inhibitors of Glutamate pyruvate transaminase 2 (GPT2) | 100,000 compounds, 0.25% hits | AID 1671188, 2021 | Recombinant GPT2, coupled pyruvate oxidase/HRP Amplex Red fluorescence | Potency, µM (doses to about 57.7 µM), without a hit: at the highest dose activity change, negative = inhibition, most hits filed as inhibitors; note: % is set by controls: 0 for no effect and ±100 for the full control effect; nearly all actives have a fitted effect of over 60% in size
#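 Recombinant GPT2 (10ng/uL) with 250uM a-KG and 2mM L-alanine, 30 min at room temperature, in HEPES pH 7.5 buffer. Pyruvate detected by pyruvate oxidase/HRP/Amplex Red fluorescence after 30 min in the dark; AOA (50uM) as positive control.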
# HEK293 tox: Cytotoxic Profiling in HEK 293 Cell Line of Diverse Libraries Using Quantitative High-Throughput Screening | HEK 293 viability, ATP luminescence (CellTiter-Glo), 48-72 h | Potency, µM (titrated, usually from 115 µM), inactives show at the highest dose activity change, negative = cytotoxicity, most hits filed as inhibitors | 94,000 compounds, 6.6% hits | AID 1345083, 2018; note: % is set by controls: 0 for no effect and ±100 for the full control effect; nearly all actives have a fitted effect of over 60% in size
#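 ATP-coupled CellTiter-Glo luminescence served as viability read-out, recorded 10 min after reagent addition at room temperature. HEK 293 cells, 250 cells/well, had been incubated with pintool-transferred compound for 48 or 72 hr at 37 degree Celsius.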
# hNpr1 antagonist: Natriuretic polypeptide receptor (hNpr1) antagonism - Primary qHTS; HEK293 hNpr1 GloSensor cGMP, ANP-stimulated luminescence; Potency, µM (titrated, usually from 46.3 µM), for inactives: at the top dose activity change, negative = inhibition, usual class: inhibitors; AID 1347048, 2019; Atrial natriuretic peptide receptor 1 (Homo sapiens), P16066; 76,000 compounds, 1.6% hits; calls by dose curve; note: % is set by controls: 0 for no effect and ±100 for the full control effect; nearly all actives have a fitted effect of over 60% in size
#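 HEK293 cells stably expressing human Npr1 and cGMP GloSensor pGS-40F, loaded 2 h with 2% GloSensor reagent, given compound 30 min at room temperature. Luminescence read before and 20 min after 0.1 nM hNppA.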
# 3T3 cytotox: Cytotoxic Profiling in NIH 3T3 Cell Line of Diverse Libraries Using Quantitative High-Throughput Screening | NIH 3T3 viability, CellTiter-Glo ATP luminescence, 48-72 h | Potency, µM (titrated, usually from 96.7 µM), for the others: at the highest dose activity change, negative = cytotoxicity, hits mostly inhibitors | 94,000 compounds, 4.3% hits | AID 1345082, 2018; note: % is set by controls: 0 for no effect and ±100 for the full control effect; nearly all actives have a fitted effect of over 55% in size
#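 Viability of NIH 3T3 cells after 48 or 72 hr compound treatment at 37 °C was assessed by CellTiter-Glo, with luminescence imaged following a 10 min room-temperature step.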
# Luciferase inh: Firefly luciferase inhibition profiling of diverse chemical library using quantitative high-throughput screening | Potency, µM (series often up to 115 µM), actives largely listed as inhibitors | AID 1347043, 2019 | purified P. pyralis luciferase, luminescence, biochemical | 76,000 compounds, 2.5% hits; note: % is set by controls: 0 for no effect and ±100 for the full control effect; nearly all actives have a fitted effect of over 65% in size
#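 Biochemical qHTS: compound (6-point titration) added to 10uM D-luciferin plus 10uM ATP in Tris acetate pH 7.5 buffer with Mg, Tween-20 and BSA, then purified enzyme at 10nM; light output imaged.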
# NPR1 antag cnf: Natriuretic polypeptide receptor (hNpr1) antagonism - Confirmation; shares compounds with hNpr1 antagonist; HEK293 hNpr1 cGMP GloSensor luminescence, ANP-stimulated; Potency, µM (highest dose often 57.6 µM), inactives show at the top dose activity change, negative = inhibition, actives largely listed as inhibitors; 1,400 compounds, 76% hits; AID 1347044, 2019; calls by dose curve; note: nearly all actives have a fitted effect of over 70% in size
# Npr2 selectivity: Natriuretic polypeptide receptor (hNpr2) antagonism - Subtype selectivity assay; 1,400 compounds, 67% hits; shares compounds with hNpr1 antagonist; HEK293 hNpr2 GloSensor cGMP luminescence, CNP-stimulated; Potency, µM (titrated, usually from 57.6 µM), for inactives: top-dose activity change, negative = inhibition, hits mostly inhibitors; calls by dose curve; note: nearly all actives have a fitted effect of over 70% in size
# FLuc inh counter: Natriuretic polypeptide receptor (hNpr1) antagonism - Confirmation firefly luciferase (FLuc) inhibition counterscreen | shares compounds with hNpr1 antagonist | purified FLuc enzyme, luminescence, Km substrate | Potency, µM (doses to about 57.6 µM), inactives show top-dose activity change, negative = inhibition, hits mostly inhibitors | 1,400 compounds, 0.7% hits | AID 1347047, 2019; note: 0% is about no effect
# GloSensor ctrl: Natriuretic polypeptide receptor (hNpr1) antagonism - Counterscreen GloSensor control cell line; 1,400 compounds, 69% hits; shares compounds with hNpr1 antagonist; Potency, µM (highest dose often 57.6 µM), without a hit: at the top dose activity change, negative = inhibition, hits mostly inhibitors; HEK293 GloSensor cGMP, SNP-stimulated, luminescence; calls by dose curve; note: % is set by controls: 0 for no effect and ±100 for the full control effect; nearly all actives have a fitted effect of over 70% in size
# * = called active by the depositor; i = inactive; ? = inconclusive; . = no result shown; [ ] = remark or other dose. Unless noted, calls come from the whole dose curve; as a rule, active = well fitted curve in the direction sought with a large enough effect; inconclusive = small, poorly fitted or top-dose-only effect, or another doubt; inactive = no such curve, though single readings can be large; an effect the other way counts as inactive or inconclusive. Potency is the fitted concentration of half-maximal effect.
SMILES,GPT2 inh,HEK293 tox,hNpr1 antagonist,3T3 cytotox,Luciferase inh,NPR1 antag cnf,Npr2 selectivity,FLuc inh counter,GloSensor ctrl
COc1cccc(CCNC(=O)c2c(C)nc3cnccn23)c1,.,-25.8%[172 µM],.,?,.,.,.,.,.
O=C(C[C@@H]1CCNC[C@@H]1Cc1cc(CSc2ccccc2)on1)NC1CC1,-12.6%[88.5 µM],-25.6%[172 µM],3.7%[70.6 µM],-28.1%[174 µM],i,.,.,.,.
O=C(C1CCCN1C(=O)c1ccc(Cl)nc1)N1CCC(c2ccccc2)CC1 (centres undefined),-1.8%,-5.2%,.,-24.5%,.,.,.,.,.
C=CCNC(=O)c1coc(COc2ccc3ccc(OC)cc3c2)n1,i,44.7µM*,10µM*,?,i,24.3µM*,21.7µM*,-10.6%,21.7µM*
CC(=O)N1CCC(C(=O)N2CCC(c3nc4ncccc4[nH]3)C2)CC1 (centres undefined),-2.0%,-1.7%,.,-18.3%,.,.,.,.,.
O=C(NCc1ccc2c(c1)OCO2)C1CCN(C(=O)c2ccc(-c3cncnc3)cc2)CC1,.,-6.4%,.,-14.2%,.,.,.,.,.
COc1ccc(CC(=O)N2CCC(Cc3nc(-c4ccc(F)cc4)no3)CC2)cc1,3.7%,?,5.62µM*,?,i,7.69µM*,6.85µM*,-1.6%,6.11µM*
Cc1ccccc1C(=O)N1CCN(c2ccnc3ccnn23)CC1,-5.0%[88.5 µM],-24.4%[172 µM],.,?,.,.,.,.,.
Cc1ccc(OCC(=O)N2CCC(Cc3nc(-c4ccc(F)cc4)no3)CC2)cc1,i,?,7.94µM*,?,i,10.9µM*,12.2µM*,-3.5%,9.68µM*
Cc1ccc(-c2cc(C(=O)NCCc3ccc(F)cc3)c3cnn(C)c3n2)cc1,?,?,.,-27.3%,.,.,.,.,.
Cc1ccccc1CC(=O)N1CCN(C(=O)c2nnn3c2COC(c2ccc(Cl)cc2)C3)CC1 (centres undefined),2.5%,28.2µM*,14.1µM*,35.5µM*,i,19.3µM*,21.7µM*,3.9%,19.3µM*
